Here are results for 12 molecules from ChEMBL document CHEMBL3988442, “University of Dundee, Small-Polar-MMV Screening Library” (2021).

Structures are written as SMILES.

For experiment [1], the target named is T1, Aspartate--tRNA(Asp/Asn) ligase (Mycobacterium tuberculosis (strain ATCC 25618 / H37Rv)) (UniProt P9WFW3). Further: in the data most compounds retested in dose-response had high values.
T1 sequence (whole entry): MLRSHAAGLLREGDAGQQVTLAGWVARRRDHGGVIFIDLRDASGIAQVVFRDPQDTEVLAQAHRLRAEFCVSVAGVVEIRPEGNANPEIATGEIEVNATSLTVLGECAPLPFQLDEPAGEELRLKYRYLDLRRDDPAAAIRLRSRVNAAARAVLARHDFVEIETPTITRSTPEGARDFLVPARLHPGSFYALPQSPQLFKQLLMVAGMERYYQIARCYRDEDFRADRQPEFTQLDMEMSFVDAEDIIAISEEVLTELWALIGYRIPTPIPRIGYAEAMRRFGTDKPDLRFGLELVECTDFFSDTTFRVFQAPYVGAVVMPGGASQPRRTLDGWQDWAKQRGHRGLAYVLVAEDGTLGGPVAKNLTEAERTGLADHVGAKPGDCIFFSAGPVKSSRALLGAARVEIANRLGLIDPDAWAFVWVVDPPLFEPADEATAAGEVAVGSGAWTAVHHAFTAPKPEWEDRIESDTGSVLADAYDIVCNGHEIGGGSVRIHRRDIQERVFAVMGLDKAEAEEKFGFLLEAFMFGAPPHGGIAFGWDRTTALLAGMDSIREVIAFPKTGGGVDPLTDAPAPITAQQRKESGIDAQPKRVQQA
In words: Assay for Asp RNA synthetase-1 from Mycobacterium tuberculosis. Format: functional. Also on record: scale not given: direction of the effect not stated beside the values. The note with it: 30 µM.

Experiment [2] deals with Shiga toxin 2 (Escherichia coli O157:H7) (UniProt P09385+P09386). In words: E. coli 0.157:H7 Shiga Toxin SOP - stx2 screening assay. Format: functional. As to conditions: 30 µM. Also on record: scale not given: direction of the effect not stated beside the values.

As for `CCOCC1CN(Cc2cnn(C)c2)Cc2ncn(CC3CC3)c21` (centres undefined), the results for the Percent Effect in experiment [1] and in experiment [2] were 2.64% and 3.02%, respectively.

Turning to `Cc1ccc(-c2noc(CN3CCOC(CN(C)C)C3)n2)cc1F` (centres undefined), the Percent Effect in experiment [1] came out at 3.61%; in experiment [2], 24.6%.

As to `O=C(CN1CCCCCCC1=O)NCc1ccccn1`, the results for the Percent Effect in experiment [1] and in experiment [2] were -0.137% and -35.3%, respectively.

Regarding `COCCN1CC(C(=O)NCc2ccnc(-n3cccn3)c2)CC1=O` (centres undefined), the Percent Effect in experiment [1] is -0.544%; in experiment [2], -36.8%.

Take `CC(C)CS(=O)(=O)N1C[C@H]2C[C@H](C(=O)NCc3ccccc3)[C@@H](C1)O2`: the results for the Percent Effect in experiment [1] and in experiment [2] were 2.67% and -41.8%, respectively.

As to `Cc1ccc(C(=O)N2CCC3(CC2)NC(=O)CC3c2ccccc2)cn1` (centres undefined), the Percent Effect is 3.23% in experiment [1] and -13.9% in experiment [2].

For the molecule `CCc1ccc(O)c(C(=O)NC2CCN(Cc3ccncc3)CC2)c1`, the Percent Effect is -4.26% in experiment [1] and -67.7% in experiment [2].

Turning to `O=S(=O)(N(Cc1ccccn1)C1CC1)N1CCCC1c1ccco1` (centres undefined), the Percent Effect is 2.62% in experiment [1] and -10.3% in experiment [2].

On to `CC(C)C(C(=O)N1CCN(c2ccncc2)CC1)n1cncn1` (centres undefined), for which the Percent Effect is 7.82% in experiment [1] and -47.8% in experiment [2].

Turning to `CC(C)c1nnc(NC(=O)NCc2ccnc(N(C)C)c2)s1`, the Percent Effect was -3.25% in experiment [1] and -21.8% in experiment [2].

In the case of `CCOc1ncccc1NC(=O)N1CCN(c2cccc(C)c2C)CC1`, the figures for the Percent Effect in experiment [1] and in experiment [2] were 1.92% and 38.1%, respectively.

For `COc1ccc(CNC(=O)N2CCC(Cc3cnn(C)c3)C2)cc1C` (centres undefined), the Percent Effect was -2.9% in experiment [1] and 18% in experiment [2].
